For six compounds, AC50 and outcome results are on record in PubChem BioAssay (EPA / NIEHS).

Where “and” joins values, the source holds several entries; their conditions need not be identical. Equal values may be shown once. A structure can be active in one record and inactive in another. Calls of active or inactive are those of the source. The calls were made as follows: active = hit-call score of the fitted dose curve at least 0.9, where 1 is the maximum; inactive = score below 0.9.

What is called AC50 is the concentration giving half of the maximal activity seen.

Read-out in test [1]: Vascular cell adhesion molecule 1 (VCAM1), VCAM1 (gene 7412)
Put plainly: BSK_4H_VCAM1: BioMAP Diversity Plus: 4H Assay for Vascular cell adhesion molecule 1 (VCAM1) Biomarker Activity (AID 2283033).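 As to outcome: cell-surface VCAM-1 protein measured by ELISA.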 To be noted: primary human endothelial cells (HUVEC); actives raise or lower the signal. In outline: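 Primary human umbilical vein endothelial cells were exposed to chemicals for 24 h, after which VCAM-1 was quantified by ELISA. Responses were fitted bidirectionally against DMSO as negative control and activity baseline.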

Read-out in test [2]: Interferon-gamma inducible Protein 10 (IP10), CXCL10 (gene 3627)
Put plainly: BSK_BE3C_IP10: BioMAP Diversity Plus: BE3C Assay for Interferon-gamma inducible Protein 10 (IP10) Biomarker Activity (AID 2283034). To be noted: primary human bronchial epithelial cells; actives raise or lower the signal. In outline:
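Human primary bronchial epithelial cells were exposed to chemicals for 24 hours, after which IP-10 levels were measured by ELISA. Data were fitted bidirectionally against DMSO, which served as the negative control and activity baseline.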

Read-out in test [3]: Monokine induced gamma interferon (MIG), CXCL9 (gene 4283)
The test can be described thus: BSK_BE3C_MIG: BioMAP Diversity Plus: BE3C Assay for Monokine induced gamma interferon (MIG) Biomarker Activity (AID 2283035).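 As to outcome: MIG protein measured by ELISA in BE3C cultures after 24 h of dosing.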 As to conditions: primary human bronchial epithelial cells; actives raise or lower the signal. In outline:
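ELISA read-out of MIG in human lung bronchial epithelial primary cultures, 24 h post-dosing. Bidirectional curve fit vs DMSO baseline.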

Read-out in test [4]: Transforming growth factor beta 1 (TGFb1), TGFB1 (gene 7040)
The test can be described thus: BSK_BE3C_TGFb1: BioMAP Diversity Plus: BE3C Assay for Transforming growth factor beta 1 (TGFb1) Biomarker Activity (AID 2283036). To be noted: primary human bronchial epithelial cells; actives raise or lower the signal. Put shortly: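 Human primary bronchial epithelial cells (BE3C system) were dosed with chemical and TGF-b1 levels measured by ELISA at 24 h. Activity was fitted bidirectionally relative to DMSO negative control as baseline.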

Read-out in test [5]: Plasminogen activator inhibitor-1 (PAI1), SERPINE1 (gene 5054)
The test can be described thus: BSK_BE3C_PAI1: BioMAP Diversity Plus: BE3C Assay for Plasminogen activator inhibitor-1 (PAI1) Biomarker Activity (AID 2283037). As to conditions: primary human bronchial epithelial cells; actives raise or lower the signal. In outline:
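Human primary bronchial epithelial cells were exposed to chemical for 24 h, then PAI-1 was quantified by ELISA. Activity was fitted bidirectionally relative to the DMSO negative control baseline.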

Read-out in test [6]: urokinase plasminogen activator (uPA), PLAU (gene 5328)
Put plainly: BSK_BE3C_uPA: BioMAP Diversity Plus: BE3C Assay for urokinase plasminogen activator (uPA) Biomarker Activity (AID 2283038).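 As to outcome: uPA protein level quantified by ELISA in cell cultures; uPA read one day after compound addition.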 To be noted: primary human bronchial epithelial cells; actives raise or lower the signal. Put shortly:
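Bronchial epithelial cells (human, primary); chemical 24 h; uPA by ELISA; bidirectional fit vs DMSO. SRB (0.1%, after 10% TCA fixation, 560 nm) in parallel cultures for cytotoxicity.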

Read-out in test [7]: Urokinase-type plasminogen activator receptor (uPAR), PLAUR (gene 5329)
Put plainly: BSK_BE3C_uPAR: BioMAP Diversity Plus: BE3C Assay for Urokinase-type plasminogen activator receptor (uPAR) Biomarker Activity (AID 2283039).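 As to outcome: uPAR protein level measured by ELISA on the cells; cells exposed to compound for one day before measurement.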 As to conditions: primary human bronchial epithelial cells; actives raise or lower the signal. In outline: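 Primary human bronchial epithelial cells were dosed with chemical and harvested 24 h later; uPAR was quantified by ELISA. Activity was fitted bidirectionally against DMSO as negative control and baseline.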

Read-out in test [8]: Interleukin-6 (IL6), IL6 (gene 3569)
Put plainly: BSK_CASM3C_IL6: BioMAP Diversity Plus: CASM3C Assay for Interleukin-6 (IL6) Biomarker Activity for (AID 2283040). To be noted: primary human coronary artery smooth muscle cells; actives raise or lower the signal.

Read-out in test [9]: Tissue plasminogen activator (tPA), PLAT (gene 5327)
The test can be described thus: BSK_BE3C_tPA: BioMAP Diversity Plus: BE3C Assay for Tissue plasminogen activator (tPA) Biomarker Activity (AID 2283041).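 As to outcome: tPA level quantified by ELISA one day after compound addition.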 To be noted: primary human bronchial epithelial cells; actives raise or lower the signal. Put shortly: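 Human primary bronchial epithelial cells were dosed with chemical and tPA biomarker levels measured by ELISA 24 hours later. Activity was fitted bidirectionally against DMSO as negative control and baseline.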

Read-out in test [10]: Interleukin-8 (IL8), CXCL8 (gene 3576)
The test can be described thus: BSK_CASM3C_IL8: BioMAP Diversity Plus: CASM3C Assay for Interleukin-8 (IL8) Biomarker Activity (AID 2283042).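 Also: IL-8 protein level quantified by ELISA.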 As to conditions: primary human coronary artery smooth muscle cells; actives raise or lower the signal.

Read-out in test [11]: Human Leukocyte Antigen - DR isotype (HLADR), HLA-DRA (gene 3122)
The test can be described thus: BSK_CASM3C_HLADR: BioMAP Diversity Plus: CASM3C Assay for Human Leukocyte Antigen - DR isotype (HLADR) Biomarker Activity (AID 2283043).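 Also: cell-surface HLA-DR protein level quantified by ELISA.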 As to conditions: primary human coronary artery smooth muscle cells; actives raise or lower the signal.

Read-out in test [12]: Macrophage colony-stimulating factor (MCSF), CSF1 (gene 1435)
The test can be described thus: BSK_CASM3C_MCSF: BioMAP Diversity Plus: CASM3C Assay for Macrophage colony-stimulating factor (MCSF) Biomarker Activity (AID 2283044).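 Also: M-CSF protein amount quantified by ELISA after 24 h exposure.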 To be noted: primary human coronary artery smooth muscle cells; actives raise or lower the signal.

Read-out in test [13]: Low-density lipoprotein receptor (LDLR), LDLR (gene 3949)
Put plainly: BSK_CASM3C_LDLR: BioMAP Diversity Plus: CASM3C Assay for Low-density lipoprotein receptor (LDLR) Biomarker Activity (AID 2283045).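 Also: LDLR protein level on the cell surface quantified by ELISA.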 As to conditions: primary human coronary artery smooth muscle cells; actives raise or lower the signal.

Read-out in test [14]: Monocyte Chemoattractant Protein-1 (MCP1), CCL2 (gene 6347)
Put plainly: BSK_CASM3C_MCP1: BioMAP Diversity Plus: CASM3C Assay for Monocyte Chemoattractant Protein-1 (MCP1) Biomarker Activity (AID 2283046).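 Also: MCP-1 level quantified by ELISA 24 h after dosing.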 To be noted: primary human coronary artery smooth muscle cells; actives raise or lower the signal.

A short description of test [15]: BSK_CASM3C_Proliferation: Cell Proliferation Assessment in the BioMAP Diversity Plus: CASM3C Assay (AID 2283047).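 Also: sulforhodamine B total protein stain as relative cell number at 560 nm; sub-confluent cells exposed 48 h before staining; fitted both ways against DMSO so gain or loss of cell number.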 To be noted: primary human coronary artery smooth muscle cells.
Read-out in test [16]: Monokine induced gamma interferon (MIG), CXCL9 (gene 4283)
The test can be described thus: BSK_CASM3C_MIG: BioMAP Diversity Plus: CASM3C Assay for Monokine induced gamma interferon (MIG) Biomarker Activity (AID 2283048).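 Also: MIG protein level measured by ELISA.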 As to conditions: primary human coronary artery smooth muscle cells; actives raise or lower the signal.

Read-out in test [17]: serum amyloid A (SAA), SAA1 (gene 6288)
Put plainly: BSK_CASM3C_SAA: BioMAP Diversity Plus: CASM3C Assay for serum amyloid A (SAA) Biomarker Activity (AID 2283049).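 Also: SAA protein level quantified by ELISA.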 To be noted: primary human coronary artery smooth muscle cells; actives raise or lower the signal.

A short description of test [18]: BSK_CASM3C_SRB: Viability Assessment in the BioMAP Diversity Plus: CASM3C Assay (AID 2283050).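 Also: total protein by SRB staining as cytotoxicity measure in parallel cultures.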 As to conditions: primary human coronary artery smooth muscle cells.
Read-out in test [19]: Thrombomodulin, THBD (gene 7056)
The test can be described thus: BSK_CASM3C_Thrombomodulin: BioMAP Diversity Plus: CASM3C Assay for Thrombomodulin Biomarker Activity (AID 2283051).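 Also: thrombomodulin protein level measured by ELISA 24 h after dosing.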 To be noted: primary human coronary artery smooth muscle cells; actives raise or lower the signal.

Read-out in test [20]: Tissue Factor, F3 (gene 2152)
The test can be described thus: BSK_CASM3C_TissueFactor: BioMAP Diversity Plus: CASM3C Assay for Tissue Factor Biomarker Activity (AID 2283052).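 Also: cell surface tissue factor protein level read by ELISA.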 To be noted: primary human coronary artery smooth muscle cells; actives raise or lower the signal.

For the compound `CN(c1nccc(=O)[nH]1)C1CCN(c2nc3ccccc3n2Cc2ccc(F)cc2)CC1`, the AC50 in [1] was 0.0185 µM (active). Further, the result in test [2], in test [3], in test [4], in [5], in test [6] and in test [7] was inactive. For the same compound, the outcome in [8], in test [9], in [10], in test [11], in test [12] and in [13] was inactive. Also, the outcome in test [14], in test [15], in [16], in test [17], in test [18] and in test [19] was inactive. The outcome in test [20] was inactive.
For the compound `CCOC(=O)C(C#N)=C(c1ccccc1)c1ccccc1`, the half-maximal activity concentration (AC50) in test [1] was 36.9 µM (active); in test [15], 12.8 µM (active) and 3.97 µM (active); in [19], 13.7 µM (active). Also, the result in [1], in [2], in [3], in [5], in test [6] and in test [7] was inactive. Moreover, the outcome in [8], in [9], in [10], in test [11], in [12] and in test [13] was inactive. The outcome in test [14], in test [16], in [17], in [18], in test [19] and in test [20] was inactive.
For the compound `Oc1c(Cl)cc(Cl)c(Cl)c1Cc1c(O)c(Cl)cc(Cl)c1Cl`, the AC50 was 12.8 µM (active) in test [1]; 8.17 µM (active) in test [2]; 8.39 µM (active) in test [3]; 3.97 µM (active) in test [5]; 20 µM (active) in test [7]; 7.83 µM (active) in [8]. Also, the AC50 is 2.28 µM (active) in test [11]; 8.79 µM (active) in test [12]; 30.7 µM (active) in [14]; 5.37 µM (active) in [15]; 19.8 µM (active) in test [16]; 3.97 µM (active) in [17]. Besides, the AC50 in test [18] is 7.17 µM (active); in [20], 1.73 µM (active). Besides, the result in [4], in test [6], in [9], in test [10], in test [13] and in [19] was inactive.
Turning to `C=C(C)C(=O)OCCOCCOCCOC(=O)C(=C)C`, the result in [1], in test [2], in [3], in test [4], in test [5] and in [6] was inactive. The outcome in [7], in test [8], in test [9], in test [10], in test [13] and in [14] was inactive. Also, the outcome in [15], in [16], in [17], in test [18], in test [19] and in [20] was inactive. The AC50 in test [11] is 0.0969 µM (active); in [12] it was 0.016 µM (active).
`CS(=O)(=O)c1ccc(C2=C(c3ccccc3)C(=O)OC2)cc1`: the outcome in test [1], in test [2], in test [3], in [4], in test [5] and in test [6] was inactive. In addition, the result in test [7], in test [8], in test [9], in [10], in test [11] and in [12] was inactive. Moreover, the outcome in test [13], in test [14], in test [15], in [16], in test [17] and in test [18] was inactive. Besides, the result in test [19] and in test [20] was inactive.
Consider `c1ccc(CCc2ccccc2)cc1`, for which the half-maximal activity concentration (AC50) is 35.9 µM (active) in [1]; 29.7 µM (active) in test [2]; 27.8 µM (active) in test [4]; 29.3 µM (active) in [5]; 28.9 µM (active) in test [6]; 20 µM (active) in test [7]. For the same compound, the AC50 is 26.8 µM (active) in test [8]; 30.6 µM (active) in test [9]; 29 µM (active) in test [11]; 29.5 µM (active) in test [12]; 30.6 µM (active) in [13]; 33.1 µM (active) in [14]. Moreover, the results for the AC50 in [17], in test [18] and in test [20] were 26.4 µM (active), 29.1 µM (active) and 20 µM (active), respectively. Moreover, the outcome in [3], in test [10], in test [15], in test [16] and in [19] was inactive.
